# Rpn11 block – inhibitors of human proteasome Rpn11. human 26S proteasome, Ub4-pepOG fluorescence polarization; 20S core pre-blocked with epoxomicin. inhibition, % at 20 µM. 0.59% of 360,000 active;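 active means inhibition at 20 µM, scaled to each plate's controls, above about 33%, limit read from the data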
# TPT1 inh – C. albicans TPT1 enzyme inhibition; 0.81% of 300,000 active; recombinant caTPT1, FP RNA substrate dephosphorylation; inhibition, % at 5 µM; AID 1962;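 active means inhibition above the mean of all tested compounds plus 3 SD, set per screening campaign, cut at about 24% in these data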;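 further: plate controls were DMSO alone for no effect and ferristatin control at 100 nM for full effect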
# HNF4A DNA FP – change in binding of human HNF4 alpha to DNA | P41235 | HNF4a-FITC DNA binding, fluorescence polarization, 1 h | activity change, % at 10 µM | 0.3% of 360,000 active | AID 1224865; in the data active means activity change above about 30%, passing the limit was not always enough
# Target sequence (P41235 whole entry, looked up): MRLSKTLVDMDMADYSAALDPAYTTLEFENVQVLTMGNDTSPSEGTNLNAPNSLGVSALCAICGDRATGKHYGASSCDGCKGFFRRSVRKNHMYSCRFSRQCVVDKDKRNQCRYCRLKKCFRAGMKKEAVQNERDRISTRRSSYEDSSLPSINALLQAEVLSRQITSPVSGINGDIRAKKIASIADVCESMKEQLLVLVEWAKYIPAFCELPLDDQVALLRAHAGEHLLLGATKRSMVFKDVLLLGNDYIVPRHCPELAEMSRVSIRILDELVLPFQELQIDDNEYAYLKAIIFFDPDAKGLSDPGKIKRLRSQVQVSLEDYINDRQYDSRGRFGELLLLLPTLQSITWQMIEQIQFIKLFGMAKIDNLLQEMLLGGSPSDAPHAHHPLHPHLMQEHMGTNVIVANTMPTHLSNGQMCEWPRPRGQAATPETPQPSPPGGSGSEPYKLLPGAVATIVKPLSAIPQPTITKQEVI
# Myeloid diff 2 – myeloid differentiation induction. 1% of 360,000 active. calls only at 10 µM. ER-HoxA9 myeloid progenitors, lysozyme-GFP differentiation, flow cytometry. AID 624256;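 active means normalized GFP-positive differentiation at or above the plate's own cutoff, the solvent-only control mean plus 3 SD; inconclusive means no clear call, values can overlap the other calls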;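 further: cells exposed to compound for four days before flow analysis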
# Myeloid diff CP1 – myeloid differentiation induction | shares compounds with Myeloid diff 2 | ER-HoxA9 myeloid progenitors, GFP/Mac1 double-positive flow | calls only | 2% of 2,300 active;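 active means share of green or green-and-red cells above 9 and 9% in run 1 or 4 and 3% in run 2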
# GFP autofluor – compound fluorescence in myeloid differentiation counter-screen. shares compounds with Myeloid diff 2. ER-HoxA9 myeloid progenitors, no estrogen, GFP autofluorescence flow cytometry; vehicle wells 0%, positive control 100%. fluorescence response, % (no concentration beside the values). 7.4% of 2,300 active;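 active means over 5% cells positive for green fluorescent reporter, or over 2% positive for both it and APC stain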;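 further: range taken on the double positive population between DMSO and positive control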
# HNF4a DNA conf – change in binding of human HNF4 alpha to DNA, retest; HNF4A-FITC DNA binding, fluorescence polarization, 1 h; shares compounds with HNF4A DNA FP; AID 1224897; 99% of 210 active; activity change, % at 12.5 µM; call rule not given here
# The depositor's hits bear a star; i = inactive; ? = inconclusive; nt = not tested or not shown; + = active, no number. In the library only some 2.1% were active in any assay of this set; here they are far more common.
SMILES,Rpn11 block,TPT1 inh,HNF4A DNA FP,Myeloid diff 2,HNF4a DNA conf,others
COc1ccc(-c2csc(Nc3ccc(S(N)(=O)=O)cc3)n2)cc1,7,2,6,i,nt,
CCn1cc(C(=O)O)c(=O)c2cc(F)c(N3CCN(S(=O)(=O)c4ccc(Br)cc4)CC3)cc21,nt,1,nt,nt,nt,
O=C(NCCN1CCOCC1)c1cccc(S(=O)(=O)N2CCCCCC2)c1,1,-3,0,i,nt,
O=C(NCCN1CCOCC1)N1CCOCC1,0,0,-1,i,nt,Myeloid diff CP1=i;GFP autofluor=0
COc1cc(/C=C2\SC(c3ccccc3)=NC2=O)cc(Cl)c1O,16,nt,4,i,nt,
CC(C)=CCCC(C)c1cc(C(=O)NCCc2ccc(O)cc2)c(N)s1 (stereo not given),nt,nt,52*,i,39*,
COc1cc(/C=N/n2c(C)nc3ccccc3c2=O)cc(OC)c1O,1,-5,2,i,nt,
Cc1ccc(S(=O)(=O)N2CC3(O)CN(C(=O)OC(C)C)N(C(=O)OC(C)C)CC3(OC(=O)NCc3ccccc3F)C2)cc1 (stereo not given),2,nt,1,i,nt,
CCSc1ncc(Cl)c(C(=O)Nc2sc3c(c2C(=O)NCc2cccnc2)CCCC3)n1,nt,-2,51*,?,49*,
Cn1c(=O)c2cc(S(=O)(=O)NC(Cc3ccccc3)C(=O)NCc3ccco3)ccc2n(C)c1=O (stereo not given),3,-2,3,i,nt,Myeloid diff CP1=i;GFP autofluor=0
CN(C)c1ccc(C=NN2C(=O)CSC2=S)c(Cl)c1,nt,nt,87*,+,88*,Myeloid diff CP1=i;GFP autofluor=0
CCNc1ccc(S(=O)(=O)N(C)C)cc1NCC(=O)Nc1ccc(F)c(Cl)c1,3,-1,3,i,nt,Myeloid diff CP1=i;GFP autofluor=0
CCc1ccc(NC2CC(=O)N(c3ccc(OC)cc3OC)C2=O)cc1 (stereo not given),-2,0,4,i,nt,Myeloid diff CP1=i;GFP autofluor=1
O=C(N/N=C/c1cccnc1)c1cccc(NC(=O)c2ccc(Cl)cc2)c1,52*,3,90*,i,173*,
O=C(CCCn1cc([N+](=O)[O-])cn1)Nc1cccnc1,1,0,-1,i,nt,
COc1ccc(NS(=O)(=O)c2cccc(C(=O)NNC(=O)COc3ccccc3)c2)cc1,-2,-2,0,+,nt,Myeloid diff CP1=i;GFP autofluor=0
Cc1cc(C(=O)NC2CCCc3c2cnn3-c2cccc(C)c2C)no1 (stereo not given),-3,0,4,+,nt,Myeloid diff CP1=i;GFP autofluor=4
CCCc1nc2ccccc2n1C(C(=O)NC(C)(C)C)C1CC1 (stereo not given),nt,nt,2,i,nt,
O=C1CC(=O)N(C2CCCCC2)C(=O)N1c1ccccc1S(=O)(=O)Oc1ccccc1,nt,nt,65*,+,41*,
COc1ccc(/C=N/NC(=O)c2ccccc2OC)cc1COc1ccccc1[N+](=O)[O-],9,-3,83*,i,60*,
CC(C)n1c(O)c(N=NC(=O)Cc2csc(N3CCOCC3)n2)c2ccccc21,-2,0,0,i,nt,
CC(C)(C)OC(=O)C[C@@H]1C/C=C\C[C@H](CC(=O)N[C@H](CO)Cc2ccccc2)C(=O)N[C@@H](Cc2ccccc2)COC1=O,4,nt,-4,i,nt,Myeloid diff CP1=i;GFP autofluor=0
Cn1cc(-c2cccc(C(F)(F)F)c2)cc(C#N)c1=O,-2,-2,2,+,nt,Myeloid diff CP1=i;GFP autofluor=0
O=[N+]([O-])c1ccc(Nc2ccccc2O)c2nonc12,-8,nt,-1,+,nt,Myeloid diff CP1=i;GFP autofluor=2
O=C(Cn1cc(/C=N/NC(=O)c2cccc3ccccc23)c2ccccc21)Nc1ccc(F)cc1,nt,-3,46*,i,90*,
SMILES,Rpn11 block,TPT1 inh,HNF4A DNA FP,Myeloid diff 2,HNF4a DNA conf,others
CCOC(=O)N1CCC2(CC1)C(C#N)=C(N)Oc1c2sc2nc(C)cc(C)c12,2,2,-1,i,nt,
Cc1cc(C(=O)O)ccc1N=Cc1c(O)ccc2ccccc12,21,2,46*,i,70*,
COc1ccc(C(CNC(=O)c2ccc3c(c2)OCCO3)N(C)C)cc1 (stereo not given),-5,-2,-4,i,nt,
Cc1ccc2cc(C#N)c(SCC(=O)NNC(=O)Cc3ccccc3)nc2c1,-2,nt,5,+,nt,Myeloid diff CP1=i;GFP autofluor=0
COc1ccc(C(=O)NCC(=O)N2CCC(Cc3ccccc3)CC2)cc1OC,0,nt,1,i,nt,
CCOC(=O)c1cnc(SCc2nc(N)nc(Nc3ccc(C)cc3)n2)nc1N,4,2,3,i,nt,Myeloid diff CP1=i;GFP autofluor=0
C#CCOCCOCCOCCNc1nc(N2CCN(C(=O)[C@H](CCCCN)n3cc(CN)nn3)CC2)nc(N2CCN(C(=O)[C@H](CCCCN)n3cc([C@@H](N)[C@H](C)CC)nn3)CC2)n1,32,nt,96*,i,99*,
Cc1[nH]c2ccccc2c1/C=N/n1cnnc1,-3,1,2,i,nt,
COc1ccc(N2CCN(C(=O)COC(=O)c3nc(Cl)ccc3Cl)CC2)cc1,2,nt,-2,i,nt,
CC(C)CSc1ncnc2c1oc1nc3c(cc12)COC(C)(C)C3,6,1,1,i,nt,Myeloid diff CP1=i;GFP autofluor=2
FC(F)(F)c1ccccc1CN1CCCC(N2CCN(c3ccccc3)CC2)C1 (stereo not given),3,1,-1,i,nt,Myeloid diff CP1=i;GFP autofluor=10*
Cc1cc(C(=O)COC(=O)Cc2n[nH]c(=O)c3ccccc23)c(C)n1-c1ccc2c(c1)OCO2,2,0,-1,+,nt,Myeloid diff CP1=i;GFP autofluor=1
CCOC(=O)c1c(C)nsc1NC(=O)C1(C)CCN1C(=O)CC (stereo not given),-26,nt,2,i,nt,
COc1cc(/C=N/c2oc(C)c(C)c2C#N)cc(Br)c1O,nt,3,60*,i,78*,
CCN(CC)CCCn1c2c(c(SCC(=O)Nc3ccccc3Cl)nc1=O)CCC2,-2,1,4,i,nt,
CC(=O)Nc1c(Cl)cc(Cl)c2c1Cc1cc(Cl)ccc1-2,-3,nt,0,i,nt,
O=C(ONC(=O)C1C2C=CC(C2)C1C(=O)NOC(=O)c1ccccc1)c1ccccc1 (stereo not given),8,nt,2,i,nt,Myeloid diff CP1=i;GFP autofluor=0
COc1ccc(C2CC(c3ccccc3)=NN2C(=O)CSc2nnnn2-c2cccc(C)c2)cc1 (stereo not given),-4,-2,5,i,nt,
Brc1ccc(-c2nc3ncccn3c2Nc2ccc3c(c2)OCCO3)o1,3,-4,-1,i,nt,
CCOC(=O)c1c(C)[nH]c(C)c1S(=O)(=O)NCc1ccccc1OCC,-2,2,2,i,nt,
Cc1ccc(OCC(=O)Nc2ccc(CN3CCCCC3)cc2)c(C)c1,0,0,4,i,nt,
COc1ccc(-c2sc(Nc3ccccc3)n[n+]2-c2ccc(F)cc2)c(C)c1C,4,1,1,i,nt,Myeloid diff CP1=i;GFP autofluor=4.2*
Cc1noc(/C=C/c2ccco2)c1S(=O)(=O)N1CCC(C(=O)N(C)Cc2ccccc2)CC1,25,11,-2,i,nt,
